Assays:
Test in all cases: DAPPL (digital affinity profiling via proximity ligation, sequencing); 10 mM Tris-HCl pH 7.5, 50 mM NaCl, 1 mM DTT, 4% glycerol, room temperature, 30 min; GST-TFs on glutathione beads, 16-mer random dsDNA library, 0.1% formaldehyde crosslink after washing; high values mean tight binding
Details in all cases: protein: recombinant; tags: N-terminal GST; dsDNA, one strand shown
EHF = target: T1, EHF (Homo sapiens, UniProt Q9NZC4 1-300)
T1 sequence: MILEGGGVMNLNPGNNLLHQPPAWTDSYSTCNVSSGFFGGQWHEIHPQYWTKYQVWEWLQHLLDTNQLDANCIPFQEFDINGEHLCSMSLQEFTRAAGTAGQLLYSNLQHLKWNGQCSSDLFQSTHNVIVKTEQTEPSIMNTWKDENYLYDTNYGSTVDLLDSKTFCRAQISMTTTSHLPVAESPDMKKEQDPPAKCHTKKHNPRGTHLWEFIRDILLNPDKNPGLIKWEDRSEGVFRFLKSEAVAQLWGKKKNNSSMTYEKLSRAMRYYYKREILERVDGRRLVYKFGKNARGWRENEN
Outline: (§1)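 Yeast served to express human transcription factors as GST fusions, which were then captured on glutathione beads and labelled with DNA barcodes. Pooled with a tag-only sample, they were incubated with 200 nmole of a 16-mer random double-stranded DNA library for 30 min at room temperature in Tris/NaCl/DTT/glycerol buffer, washed, crosslinked with 0.1% formaldehyde, ligated by proximity, amplified by PCR and sequenced. Dividing each hexamer's read frequency for a factor by its frequency for the tag-only sample gives the binding signal.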

ELK3 = target: T2, ELK3 (Homo sapiens, UniProt P41970 1-407)
T2 sequence: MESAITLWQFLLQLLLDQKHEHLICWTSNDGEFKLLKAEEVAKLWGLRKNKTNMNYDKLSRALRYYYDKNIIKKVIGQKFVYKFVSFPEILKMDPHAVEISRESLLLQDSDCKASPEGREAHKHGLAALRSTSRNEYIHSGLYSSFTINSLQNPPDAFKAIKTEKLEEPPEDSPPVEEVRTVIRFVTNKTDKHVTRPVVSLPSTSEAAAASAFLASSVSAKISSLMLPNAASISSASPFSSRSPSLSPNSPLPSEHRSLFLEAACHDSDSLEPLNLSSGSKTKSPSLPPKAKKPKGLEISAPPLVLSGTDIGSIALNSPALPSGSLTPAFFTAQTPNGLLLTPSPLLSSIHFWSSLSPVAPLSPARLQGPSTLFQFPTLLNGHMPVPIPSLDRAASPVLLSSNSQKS
Outline: as §1

ELF3 = target: T3, ELF3 (Homo sapiens, UniProt P78545 1-371)
T3 sequence: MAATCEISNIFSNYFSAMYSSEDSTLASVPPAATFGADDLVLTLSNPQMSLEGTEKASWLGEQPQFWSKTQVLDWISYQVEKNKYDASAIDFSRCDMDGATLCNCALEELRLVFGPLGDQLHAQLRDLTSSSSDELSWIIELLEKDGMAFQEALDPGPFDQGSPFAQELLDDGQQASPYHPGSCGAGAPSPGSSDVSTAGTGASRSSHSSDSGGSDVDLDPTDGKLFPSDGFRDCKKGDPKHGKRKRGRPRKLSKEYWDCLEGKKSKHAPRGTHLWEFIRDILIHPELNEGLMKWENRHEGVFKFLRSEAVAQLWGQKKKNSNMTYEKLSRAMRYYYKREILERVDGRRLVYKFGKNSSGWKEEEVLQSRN
Outline: as §1

ELF5 = target: T4, ELF5 (Homo sapiens, UniProt Q9UKW6-2 1-255)
T4 sequence: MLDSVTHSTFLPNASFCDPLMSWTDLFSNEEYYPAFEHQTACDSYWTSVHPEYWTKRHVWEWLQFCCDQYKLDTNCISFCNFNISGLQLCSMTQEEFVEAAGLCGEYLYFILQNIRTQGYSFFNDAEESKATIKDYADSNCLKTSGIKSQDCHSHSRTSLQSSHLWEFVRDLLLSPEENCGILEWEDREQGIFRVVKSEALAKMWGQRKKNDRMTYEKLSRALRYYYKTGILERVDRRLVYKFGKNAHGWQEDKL
Outline: as §1

ELF1 = ELF1 (Homo sapiens, UniProt P32519 1-619)
Outline: as §1

SPI1 = SPI1 (Homo sapiens, UniProt P17947 1-270)
Outline: as §1

FEV = target: T5, FEV (Homo sapiens, UniProt Q99581 1-238)
T5 sequence: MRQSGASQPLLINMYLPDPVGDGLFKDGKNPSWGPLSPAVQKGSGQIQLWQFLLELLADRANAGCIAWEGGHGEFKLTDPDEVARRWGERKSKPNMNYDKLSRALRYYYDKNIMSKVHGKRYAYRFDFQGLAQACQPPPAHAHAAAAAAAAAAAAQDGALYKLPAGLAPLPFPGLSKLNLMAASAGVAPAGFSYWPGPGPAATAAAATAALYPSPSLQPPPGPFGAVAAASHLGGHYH
Outline: as §1

ERF = target: T6, ERF (Homo sapiens, UniProt P50548 1-548)
T6 sequence: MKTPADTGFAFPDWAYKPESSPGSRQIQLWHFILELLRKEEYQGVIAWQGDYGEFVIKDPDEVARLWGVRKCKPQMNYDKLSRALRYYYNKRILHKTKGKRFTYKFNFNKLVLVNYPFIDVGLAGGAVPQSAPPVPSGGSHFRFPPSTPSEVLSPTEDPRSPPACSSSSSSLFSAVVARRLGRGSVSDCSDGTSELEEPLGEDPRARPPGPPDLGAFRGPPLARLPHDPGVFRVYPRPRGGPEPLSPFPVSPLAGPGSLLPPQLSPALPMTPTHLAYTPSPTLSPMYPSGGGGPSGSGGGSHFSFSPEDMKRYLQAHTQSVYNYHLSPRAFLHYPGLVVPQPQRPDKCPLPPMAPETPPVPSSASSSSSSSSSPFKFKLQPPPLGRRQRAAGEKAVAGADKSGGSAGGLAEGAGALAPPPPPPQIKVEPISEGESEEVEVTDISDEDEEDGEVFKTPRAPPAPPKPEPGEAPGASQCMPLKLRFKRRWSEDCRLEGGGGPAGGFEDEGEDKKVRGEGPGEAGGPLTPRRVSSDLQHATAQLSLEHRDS
Outline: as §1

ETV6 = ETV6 (Homo sapiens, UniProt P41212 1-452)
Outline: as §1

CRX = CRX (Homo sapiens, UniProt O43186 1-299)
Outline: as §1

SPDEF = target: T7, SPDEF (Homo sapiens, UniProt O95238 1-335)
T7 sequence: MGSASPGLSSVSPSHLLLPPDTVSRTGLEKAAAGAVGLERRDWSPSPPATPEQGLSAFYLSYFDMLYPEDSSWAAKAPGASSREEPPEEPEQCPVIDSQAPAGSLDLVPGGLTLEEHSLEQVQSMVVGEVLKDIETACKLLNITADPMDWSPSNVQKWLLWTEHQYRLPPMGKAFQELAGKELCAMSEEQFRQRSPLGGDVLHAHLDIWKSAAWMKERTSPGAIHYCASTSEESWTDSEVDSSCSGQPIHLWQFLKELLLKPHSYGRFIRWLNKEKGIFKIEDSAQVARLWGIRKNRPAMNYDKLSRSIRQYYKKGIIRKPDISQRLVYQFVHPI
Outline: as §1

GABPA = target: T8, GABPA (Homo sapiens, UniProt Q06546 1-454)
T8 sequence: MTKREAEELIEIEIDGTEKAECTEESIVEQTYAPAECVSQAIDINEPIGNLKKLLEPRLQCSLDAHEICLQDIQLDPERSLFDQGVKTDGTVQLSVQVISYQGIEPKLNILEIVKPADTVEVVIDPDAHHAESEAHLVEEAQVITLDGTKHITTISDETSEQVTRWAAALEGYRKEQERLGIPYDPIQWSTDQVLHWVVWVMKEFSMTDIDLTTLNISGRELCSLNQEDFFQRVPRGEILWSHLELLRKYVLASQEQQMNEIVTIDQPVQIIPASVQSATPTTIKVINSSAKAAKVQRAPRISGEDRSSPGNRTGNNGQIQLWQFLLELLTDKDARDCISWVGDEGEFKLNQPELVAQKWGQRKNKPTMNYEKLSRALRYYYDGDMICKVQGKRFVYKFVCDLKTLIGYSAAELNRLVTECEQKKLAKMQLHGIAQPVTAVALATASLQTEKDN
Outline: as §1

ERG = target: T9, ERG (Homo sapiens, UniProt P11308 1-479)
T9 sequence: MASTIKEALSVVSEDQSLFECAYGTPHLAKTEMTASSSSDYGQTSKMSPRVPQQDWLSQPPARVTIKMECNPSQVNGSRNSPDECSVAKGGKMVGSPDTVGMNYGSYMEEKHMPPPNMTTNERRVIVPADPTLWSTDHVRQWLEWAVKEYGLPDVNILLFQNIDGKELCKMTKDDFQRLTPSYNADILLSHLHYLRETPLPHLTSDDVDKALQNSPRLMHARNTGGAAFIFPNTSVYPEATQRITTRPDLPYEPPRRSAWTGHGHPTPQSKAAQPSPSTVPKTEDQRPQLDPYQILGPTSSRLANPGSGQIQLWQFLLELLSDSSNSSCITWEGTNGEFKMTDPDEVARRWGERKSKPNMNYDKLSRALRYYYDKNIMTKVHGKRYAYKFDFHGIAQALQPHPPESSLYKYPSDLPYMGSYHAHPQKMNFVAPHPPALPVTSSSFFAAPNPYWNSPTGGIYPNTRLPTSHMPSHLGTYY
Outline: as §1

ETV3 = target: T10, ETV3 (Homo sapiens, UniProt P41162-2 1-143)
T10 sequence: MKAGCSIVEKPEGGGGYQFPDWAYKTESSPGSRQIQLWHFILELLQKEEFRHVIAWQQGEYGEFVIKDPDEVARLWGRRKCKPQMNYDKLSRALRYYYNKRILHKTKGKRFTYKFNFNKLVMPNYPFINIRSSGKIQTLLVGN
Outline: as §1

ETV7 = target: T11, ETV7 (Homo sapiens, UniProt Q9Y603 1-341)
T11 sequence: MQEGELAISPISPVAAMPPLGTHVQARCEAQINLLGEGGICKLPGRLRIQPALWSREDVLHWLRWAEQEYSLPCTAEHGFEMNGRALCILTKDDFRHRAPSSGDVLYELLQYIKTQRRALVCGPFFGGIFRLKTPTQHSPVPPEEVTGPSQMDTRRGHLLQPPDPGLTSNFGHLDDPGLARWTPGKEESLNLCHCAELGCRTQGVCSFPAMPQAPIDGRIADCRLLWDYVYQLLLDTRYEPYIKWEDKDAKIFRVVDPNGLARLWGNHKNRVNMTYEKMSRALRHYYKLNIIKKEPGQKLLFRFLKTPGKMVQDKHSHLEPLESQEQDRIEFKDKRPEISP
Outline: as §1

CRX, sequence (O43186 whole entry): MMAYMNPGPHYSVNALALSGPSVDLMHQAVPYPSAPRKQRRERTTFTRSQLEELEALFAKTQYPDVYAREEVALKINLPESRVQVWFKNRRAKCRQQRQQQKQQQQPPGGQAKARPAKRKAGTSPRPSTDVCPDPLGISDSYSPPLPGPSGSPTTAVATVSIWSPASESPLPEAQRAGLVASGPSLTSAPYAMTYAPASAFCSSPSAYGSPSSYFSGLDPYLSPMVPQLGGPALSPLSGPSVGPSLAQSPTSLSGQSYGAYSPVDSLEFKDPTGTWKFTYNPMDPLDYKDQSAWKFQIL
ETV6, sequence (P41212 whole entry): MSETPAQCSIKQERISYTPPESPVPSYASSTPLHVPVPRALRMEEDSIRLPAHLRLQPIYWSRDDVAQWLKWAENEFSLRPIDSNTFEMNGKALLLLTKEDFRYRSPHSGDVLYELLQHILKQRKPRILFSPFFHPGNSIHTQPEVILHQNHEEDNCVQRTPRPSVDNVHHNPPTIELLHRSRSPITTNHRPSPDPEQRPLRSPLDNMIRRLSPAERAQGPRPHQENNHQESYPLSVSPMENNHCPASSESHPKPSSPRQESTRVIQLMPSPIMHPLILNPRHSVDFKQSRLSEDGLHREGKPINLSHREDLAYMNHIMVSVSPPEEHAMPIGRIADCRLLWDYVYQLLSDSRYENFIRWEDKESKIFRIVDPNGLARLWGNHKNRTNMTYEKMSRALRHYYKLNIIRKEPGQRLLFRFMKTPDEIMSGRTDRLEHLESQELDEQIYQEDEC
ELF1, sequence (P32519 whole entry): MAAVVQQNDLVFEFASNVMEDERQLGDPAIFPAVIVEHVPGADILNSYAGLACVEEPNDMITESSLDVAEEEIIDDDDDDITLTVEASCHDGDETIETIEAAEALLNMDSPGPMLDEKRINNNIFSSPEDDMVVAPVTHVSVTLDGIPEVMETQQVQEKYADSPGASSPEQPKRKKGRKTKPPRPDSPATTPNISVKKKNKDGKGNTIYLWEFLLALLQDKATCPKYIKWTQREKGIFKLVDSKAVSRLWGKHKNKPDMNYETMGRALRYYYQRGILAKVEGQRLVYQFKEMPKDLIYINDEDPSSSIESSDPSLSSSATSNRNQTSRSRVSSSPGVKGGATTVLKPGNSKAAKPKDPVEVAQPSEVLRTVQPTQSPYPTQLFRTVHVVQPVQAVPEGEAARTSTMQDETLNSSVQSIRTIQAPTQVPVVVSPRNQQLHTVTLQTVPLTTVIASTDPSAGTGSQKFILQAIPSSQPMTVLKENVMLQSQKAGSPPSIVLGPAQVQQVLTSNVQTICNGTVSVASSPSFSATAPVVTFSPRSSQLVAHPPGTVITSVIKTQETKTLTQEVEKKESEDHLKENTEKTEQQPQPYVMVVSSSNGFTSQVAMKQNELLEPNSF

For ACAAGG, the binding signal (EHF) was 1.04 fold enrichment (6-mer frequency, TF over GST control), the binding signal (ELK3) was 1.02 fold enrichment (6-mer frequency, TF over GST control) and the binding signal (ELF3) was 1.09 fold enrichment (6-mer frequency, TF over GST control). For the same sequence, the binding signal (ELF5) was 1.14 fold enrichment (6-mer frequency, TF over GST control).
For TGTCGC, the binding signal (ELF1) was 1.04 fold enrichment (6-mer frequency, TF over GST control), the binding signal (EHF) was 1.03 fold enrichment (6-mer frequency, TF over GST control) and the binding signal (SPI1) was 1.02 fold enrichment (6-mer frequency, TF over GST control). For the same sequence, the binding signal (FEV) was 1.02 fold enrichment (6-mer frequency, TF over GST control), the binding signal (ELF3) was 1.08 fold enrichment (6-mer frequency, TF over GST control) and the binding signal (ERF) was 1.04 fold enrichment (6-mer frequency, TF over GST control). For the same sequence, the binding signal (ELF5) was 1.04 fold enrichment (6-mer frequency, TF over GST control) and the binding signal (ETV6) was 1.01 fold enrichment (6-mer frequency, TF over GST control).
With TAAGTG the binding signal (CRX) was 1.14 fold enrichment (6-mer frequency, TF over GST control).
For GGTTGT, the binding signal (ELF3) was 1.06 fold enrichment (6-mer frequency, TF over GST control) and the binding signal (SPDEF) was 1.03 fold enrichment (6-mer frequency, TF over GST control).
TAGAGG was tested, and the binding signal (CRX) was 1.02 fold enrichment (6-mer frequency, TF over GST control).
With GCGTAA the binding signal (CRX) was 1.03 fold enrichment (6-mer frequency, TF over GST control).
For AGCTTG, the binding signal (GABPA) was 1.02 fold enrichment (6-mer frequency, TF over GST control) and the binding signal (CRX) was 1.04 fold enrichment (6-mer frequency, TF over GST control).
AGTTAT was tested, and the binding signal (ELK3) was 1 fold enrichment (6-mer frequency, TF over GST control) and the binding signal (ELF3) was 1.08 fold enrichment (6-mer frequency, TF over GST control).
GTGCAC was tested, and the binding signal (SPI1) was 1.07 fold enrichment (6-mer frequency, TF over GST control) and the binding signal (ELF3) was 1.02 fold enrichment (6-mer frequency, TF over GST control).
GGGATA was tested, and the binding signal (CRX) was 1.04 fold enrichment (6-mer frequency, TF over GST control).
GGGGAT was tested, and the binding signal (CRX) was 1.21 fold enrichment (6-mer frequency, TF over GST control).
With TAAGGA the binding signal (CRX) was 1.22 fold enrichment (6-mer frequency, TF over GST control) and the binding signal (ELF5) was 1.32 fold enrichment (6-mer frequency, TF over GST control).
In the case of ATTGGA, the binding signal (CRX) was 1.03 fold enrichment (6-mer frequency, TF over GST control).
ATCAGG was tested, and the binding signal (CRX) was 1.04 fold enrichment (6-mer frequency, TF over GST control).
With GTGTAA the binding signal (SPI1) was 1.04 fold enrichment (6-mer frequency, TF over GST control) and the binding signal (ELF3) was 1.11 fold enrichment (6-mer frequency, TF over GST control).
With ACCGGT the binding signal (ELF3) was 1.01 fold enrichment (6-mer frequency, TF over GST control) and the binding signal (SPDEF) was 1.02 fold enrichment (6-mer frequency, TF over GST control).
In the case of GGATTG, the binding signal (CRX) was 1.12 fold enrichment (6-mer frequency, TF over GST control).
In the case of GATCAG, the binding signal (CRX) was 1.08 fold enrichment (6-mer frequency, TF over GST control).
In the case of AGGATA, the binding signal (ERG) was 1.06 fold enrichment (6-mer frequency, TF over GST control), the binding signal (FEV) was 1.01 fold enrichment (6-mer frequency, TF over GST control) and the binding signal (CRX) was 1.14 fold enrichment (6-mer frequency, TF over GST control). The binding signal (SPDEF) was 1.31 fold enrichment (6-mer frequency, TF over GST control), the binding signal (ELF5) was 1.17 fold enrichment (6-mer frequency, TF over GST control) and the binding signal (ETV3) was 1.06 fold enrichment (6-mer frequency, TF over GST control).
In the case of GTTTAG, the binding signal (CRX) was 1 fold enrichment (6-mer frequency, TF over GST control).
With AAGCCG the binding signal (CRX) was 1.42 fold enrichment (6-mer frequency, TF over GST control) and the binding signal (ETV7) was 1.05 fold enrichment (6-mer frequency, TF over GST control).

From PMC7862700, “An all-to-all approach to the identification of sequence-specific readers for epigenetic DNA modifications on cytosine”
